Measurements: PubChem BioAssay AID449764 (Southern Research Specialized Biocontainment Screening …, 2010)
Hit rate of the full screen: of about 2,300 compounds, about 1,700 (74%) were called active. The set was probably picked from earlier hits. This is one part of the list. Results with a measured potency or affinity are listed apart. A number with no mark means an inactive call. No rule for the calls is given here.

Assay: Mycobacterium tuberculosis H37Rv growth inhibition, no glycerol, confirmatory dose response (AID 449764);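 also: growth read after 7 days of incubation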
Conditions: series mostly up to 100 µM; inhibition: at the top concentration

Structure (SMILES) | inhibition
O=C(CSCC(=O)Nc1ccc2ccccc2c1)NCc1ccccc1 | -0.93%
Cn1ccnc1-c1nnn(-c2ccc(Cl)c(Cl)c2)n1 | -4.2%
CCOc1ccc(-n2c(-c3ccc(Br)cc3)c[n+]3c2CCCCC3)cc1 | 28.2%
c1ccc(Cn2nnc3c(N4CCc5ccccc5C4)ncnc32)cc1 | 10.7%
Cn1c(=O)c(C(=O)COC(=O)c2cc(C(F)(F)F)nc3c(C(F)(F)F)cccc23)c(N)n(CC2CC2)c1=O | -1.78%
Cc1cc(NC(=O)c2noc3c2CCCC3)nn1Cc1ccc(Cl)cc1 | -5.15%
Cc1ccc(NC(=O)/C(Cl)=C\c2ccccc2)cc1 | -8.13%
Nc1ccc2c(c1)Cc1ccccc1-2 | -1.21%
C/C=C(\C)C(=O)Nc1cccc(C2=NOC3(C2)C[C@H](C(N)=O)N(C(=O)c2cc([N+](=O)[O-])cc([N+](=O)[O-])c2)C3)c1 (stereo partly specified) | 20.7%
CCc1cc(C(=O)Nc2ccc(C)cc2Br)cs1 | 8.99%
CC(=O)CCSc1ncnc2sc(-c3ccccc3)cc12 | -1.41%
O=C(CCSc1ccc(Cl)cc1)NC12CC3CC(CC(C3)C1)C2 | -2.68%
Nc1cc(=O)[nH]c(SCc2csc(-c3ccccc3)n2)n1 | -1.35%
CSc1ccccc1C(=O)NC1CCSc2ccccc21 (stereo unspecified) | 20.9%
Cc1cccc(COc2ccccc2/C=N/Nc2ccc([N+](=O)[O-])cc2)c1 | 5.72%
CCCn1c(O)c(N=NC(=O)c2ccco2)c2ccccc21 | 4.39%
CCn1nc(C)c(C(=O)Nc2cc(Oc3cc(C)cc(C)c3)cc([N+](=O)[O-])c2)c1C | -9.17%
Cc1c(Cl)c([N+](=O)[O-])nn1Cc1ccc(C(=O)N/N=C\c2cccc(Br)c2)o1 | 27.6%
CN1C(=O)CC(c2ccccc2)C1=O (stereo unspecified) | -0.42%
COc1ccc(OC)c(C(=O)NC(CC(N)=O)c2ccc(NCc3ccc(F)c(F)c3)c([N+](=O)[O-])c2)c1 (stereo unspecified) | -5.11%
Nc1ccc2oc(-c3cccs3)nc2c1 | -1.81%
Fc1cccc2sc(Nc3nc4cc5c(cc4s3)OCO5)nc12 | 5.75%
CC1=CC(=O)NP(=O)(Oc2ccc3ccccc3c2)N1 (stereo unspecified) | -1.64%
O=C(OCCN1C(=O)c2ccccc2C1=O)c1cc2ccccc2o1 | -0.54%

Structure (SMILES) | inhibition
C=CCc1cccc(CNc2cnc3ccccc3c2)c1O | 2.59%
CNc1cccccc1=S | -4.44%
COc1cc2cnc(-c3ccccc3)c(-c3ccc(C(F)(F)F)cc3)c2cc1OC | -0.08%
CCCCc1cc(=O)oc2cc(O)ccc12 | 11.3%
Cc1n[nH]c(=S)n1/N=C/c1cccc(OCc2ccccc2)c1 | 7.56%
COC(=O)c1cccc(C#CC(NP(=O)(c2ccccc2)c2ccccc2)c2ccccc2)c1 (stereo unspecified) | 0.43%
COc1ccc(NC(=O)CN(C)C(=O)c2n[nH]c3ccccc23)cc1 | -4.02%
CCOC(=O)c1cc(-c2cccc([N+](=O)[O-])c2)on1 | -2.44%
O=C(C1CCC1)N1CCN(S(=O)(=O)c2ccc(Br)cc2Cl)CC1 | 5.08%
CCCNC(=O)NC(=O)COc1ccc2oc3ccccc3c2c1 | 6.46%
COc1ccc(N=Cc2ccc(CNS(=O)(=O)c3ccc(Cl)cc3)o2)cc1 | -4.59%
CCOC(=O)c1ccc(NC(=S)Nc2ccc3[nH]c(=O)[nH]c3c2)cc1 | 29.6%
CCCN(C(=O)CCOc1ccc(C(C)(C)C)cc1)c1c(N)n(Cc2ccccc2)c(=O)[nH]c1=O | -6.04%
O=C(N/N=C/c1cn(-c2ccccc2)nc1-c1cccs1)c1ccc(Cl)cc1 | 7.81%
c1ccc(CCNc2ncnc3c2cnn3-c2ccccc2)cc1 | -1.21%
Nc1nc(-c2cccc(F)c2)cs1 | -0.58%
c1ccc(NNC2=NCCCCC2)cc1 | -2.54%
Cc1ccc(CN2CCN(Cc3ccc(-n4cccn4)cc3C)CC2CCO)cc1 (stereo unspecified) | -3.02%
C/C(=N\N(Cc1ccccc1)c1ccccc1)c1ccncc1 | 4.7%
O=C(NCc1ccc2c(c1)OCO2)c1c(O)nc2sccn2c1=O | 1.96%
CCOC(=O)C1CCN(C(=O)c2ccc3c(c2)NC(=O)/C(=C/c2ccccc2)S3)CC1 | -14.7%
O=C(CCN1C(=O)/C(=C/c2ccccc2Cl)SC1=S)N1CCCC1 | 0.83%
Clc1ccc(-c2ccc(C=Nc3ccc(N4CCOCC4)cc3)o2)c(Cl)c1 | -3.46%
O=C(c1ccccc1)c1c[nH]c(C(=O)NNc2ccccc2)c1 | -7.38%

Structure (SMILES) | inhibition
O=C(C[n+]1ccccc1)NNc1ccccc1 | -6.73%
O=C(CSc1nc(Nc2ccccc2)nc(N2CCOCC2)n1)Nc1cc(Cl)ccc1O | 2.45%
CCOC(=O)c1cn[nH]c1N | -1.01%
O=C(NNc1ccc([N+](=O)[O-])cc1)c1ccco1 | -3.37%
CC(C)Oc1ccc(NC(=O)Oc2ccccc2)cc1 | -21.4%
COC(=O)C(NC(=O)c1ccc(OC)cc1)(Nc1ncc(S(=O)(=O)c2ccc([N+](=O)[O-])cc2)s1)C(F)(F)F (stereo unspecified) | -3.98%
N#C/C(=C1\CCCN1)c1nc(-c2ccccc2)cs1 | 0.87%
COC(=O)c1ccc(N/N=C/c2cc([N+](=O)[O-])cc(OC)c2O)cc1 | 3.48%
O=C(c1ccco1)N1CCN(C(=O)C2CC(c3ccc(Cl)c(Cl)c3)=NO2)CC1 (stereo unspecified) | 12.1%
CCCSC1=C(C#N)C(c2ccc(Cl)cc2Cl)CC(=O)N1 (stereo unspecified) | -8.3%
COc1ccc(S(=O)(=O)N(C)CC(=O)NCCCn2ccnc2)cc1Cl | -6.65%
CC1CCC/C(=N\NC(=S)Nc2ccccc2)C1 (stereo unspecified) | 0.12%
Cc1nn(-c2ccccc2)c(Cl)c1/C=N/NC(=O)c1ccc(CNc2ccccc2)o1 | -3.39%
Cc1cc(/C=C(/C#N)c2cccc(F)c2)c(C)n1-c1cccnc1 | 1.53%
COc1ccc2[nH]c(=O)c(CNc3cccc(C)c3)cc2c1 | 2.12%
CCOC(=O)c1ccc(NC(=O)CSc2ccc(-c3cccnc3)nn2)cc1 | -3%
CC1(C)CN(c2ccccc2)N(C(=O)c2ccc(C#N)cc2)C1=O | 2.97%
C(=N\N1CCN(C2c3ccccc3-c3ccccc32)CC1)/c1ccccn1 | -1.89%
CC(=O)c1ccc2c(c1)C1C(Cl)C(Sc3ccccc3[N+](=O)[O-])CC1C(c1ccccc1)N2 (stereo unspecified) | 3.73%
Cc1cn(-c2ccc(Br)cc2)[nH]c1=O | -5.24%
Nc1cnccc1C(=O)O | -4.85%
CC(NC(=O)c1ccccc1Br)C1CC2CCC1C2 (stereo unspecified) | -1.35%
O=C(NC1CCCCC1)C1CC(=O)N(c2cccc([N+](=O)[O-])c2)C1 (stereo unspecified) | -25.3%
